In the library only some 8% were active in any assay of this set; here they are far more common.
SW480 rerep: induces DNA re-replication in SW480 colon adenocarcinoma cells | SW480 DNA re-replication, Hoechst DNA content imaging, 48 h | Potency, µM (top dose mostly 46.1 µM), for inactives: at the top dose re-replication activation, actives largely listed as activators | hit rate 1.8% among 340,000 | AID 624297; note: % of control where 0% means no effect; nearly all actives have a fitted effect of over 55% in size
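Readout is total intensity of Hoechst-stained nuclei, excited at 405 nm and collected at 500-530 nm. Compound treatment lasted 48 hr at 37 C in 5% CO2 before staining.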
HT1080 IDH1KD tx: kills HT-1080 cells with IDH1 knockdown | HT-1080 IDH1 knockdown viability, ATP luminescence, 48 h | Potency, µM (highest dose often 46.1 µM), inactives show top-dose activity, negative = toxicity, hits mostly cytotoxic | hit rate 2% among 360,000 | AID 686971;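 note: 0% = DMSO wells and -100% = cell-free medium wells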
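After a 2 h attachment period, IDH1KD HT-1080 cells took pin-transferred compound for 48 h at 37 °C; ATP-based luminescence after 10 min room-temperature reagent incubation reported viability.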
MCF10A rerep: inducers of DNA re-replication in MCF 10A breast cells | MCF 10A DNA re-replication, Hoechst nuclear intensity, 48 h | Potency, µM (doses to about 46.1 µM), for the others: at the highest dose activity, positive = re-replication, actives largely listed as activators | hit rate 2.9% among 350,000 | AID 624296; note: % of control where 0% means no effect; nearly all actives have a fitted effect of over 50% in size
HT1080NT lethal: kills 2HG-producing HT-1080-NT fibrosarcoma cells; HT-1080-NT fibrosarcoma viability, CellTiter-Glo ATP luminescence, 48 h; Potency, µM (series often up to 46.1 µM), for inactives: at the top dose activity, negative = less viability, most hits filed as cytotoxic; hit rate 1.6% among 360,000; AID 686970;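 note: NT is the 2HG producing partner of a matched IDH1 knockdown line; 0% = DMSO-treated cells and -100% = media-only wells without cells; nearly all actives have a fitted effect of over 55% in size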
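Fibrosarcoma NT cells, 750 per well in 5% FBS RPMI, were exposed to compound for 48 hours. Viability: CellTiter-Glo luminescence.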
KB-V1 cytotox: kills drug-selected multidrug resistant KB-V1 cells. KB-V1 MDR cells viability, CellTiter-Glo, 72 h. Potency, µM (top dose mostly 46.1 µM), hits mostly cytotoxic. hit rate 3.4% among 400,000; note: % is set by controls: 0 for no effect and ±100 for the full control effect; nearly all actives have a fitted effect of over 60% in size
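Cells of the MDR subline KB-V1 are plated, dosed with compound at multiple concentrations, and incubated 72 h at 37 degrees C; CellTiter-Glo is then added and luminescence read after 10 min.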
KB-3-1 cytotox: kills parental KB-3-1 adenocarcinoma cells; AID 1347075; hit rate 1.4% among 400,000; KB-3-1 viability, CellTiter-Glo ATP luminescence, 72 h; Potency, µM (top dose mostly 46.1 µM), most hits filed as cytotoxic; note: % is set by controls: 0 for no effect and ±100 for the full control effect; nearly all actives have a fitted effect of over 60% in size
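KB-3-1 cells, DMEM (no phenol red) + 10% FBS; compound by pin transfer, 72 h, 37 °C. Readout: CellTiter-Glo luminescence after 10 min. Data normalized, curve-fitted.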
Starred values were filed as active, the others as inactive; i = inactive; ? = inconclusive; · = no result shown; [ ] = another dose, or the depositor's remark. Calls come from the whole dose curve; as a rule, active = well fitted curve in the direction sought with a large enough effect; inconclusive = small, poorly fitted or top-dose-only effect, or another doubt; inactive = no such curve, though single readings can be large; an effect the other way counts as inactive or inconclusive. Potency is the fitted concentration of half-maximal effect.

SMILES | SW480 rerep | HT1080 IDH1KD tx | MCF10A rerep | HT1080NT lethal | KB-V1 cytotox | KB-3-1 cytotox
N#C/C(=C\c1c(Cl)cccc1Cl)c1nn(-c2ccccc2)c(-n2cccc2)c1C#N | -7% | -5% | 16µM* | ? | i | i
CC(=O)Nc1cc(-c2ccc(C(=O)NC3CC3)cc2)cn2c(-c3cccc(C(F)(F)F)c3)cnc12 | · | 16µM* | · | ? | i | ?
COc1ccc(C(=O)Nc2ccc(-c3ccc(NC(=O)c4ccc(OC)cc4)c(OC)c3)cc2OC)cc1 | -124% | -4% | 2.3µM* | -3% | i | i
Cc1oc(-c2ccc(Cl)cc2)nc1CN1CCC(C(=O)NCc2cccs2)CC1 | 14% | ? | 15% | 21µM* | i | i
CN(C)/C(CN1CCOCC1)=C1\N=C(c2ccccc2)OC1=O | -7% | 7% | -4% | 3% | 16µM* | i
CN(C)S(=O)(=O)c1ccc(N2CCCC2)c(C(=O)Nc2ccc(N3CCOCC3)cc2)c1 | 1% | 3% | -7% | -4% | i | i
Cc1nc2c(c(=O)n1CCC1=CCCCC1)c1nc3ccccc3nc1n2/N=C/c1ccccc1 | 0% | 12% | 23µM* | 2% | 9.2µM* | i
CCc1sc(NC(=O)CN2CCC(C(N)=O)CC2)nc1-c1ccccc1 | -7% | 5% | -1% | 5% | i | i
CCN(CC)CCn1c(=N)n(CCOc2ccccc2)c2ccccc21 | 11µM* | 10µM* | 24% | 11µM* | i | ?
CCc1sc(N2C(=O)C3C4CCC(C4=C(C)C)C3C2=O)nc1-c1ccccc1 (stereo not drawn) | 0% | -22% | ? | -28% | 12µM* | i
COc1ccc(CC(N)c2csc(Nc3cc(Oc4ccccc4)ncn3)n2)cc1 (stereo not drawn) | · | ? | · | -23% | i | i
COc1ccc(CC(N)c2csc(Nc3ccccn3)n2)cc1 (stereo not drawn) | · | ? | · | -9% | i | i
N#CC1(NC(=O)Cn2ncc(Cl)c(Cl)c2=O)CCCCC1 | -53% | 9.2µM* | 4.5µM* | 5.8µM* | i | ?
C=CCOC(=O)COc1ccc2c(C)c(C)c(=O)oc2c1C | -5% | 3% | -1% | 8% | i | i
Cc1cc(Cl)c(OCCN2C(=O)NC(C)(C)C2=O)c(Br)c1 | -23% | -7% | 1% | -3% | i | i
O=[N+]([O-])c1ccc(CNc2ccc(F)cc2)s1 | ? | 2% | 7% | -2% | ? | i
O=C(/C=C/c1ccc2c(c1)OCO2)c1ccco1 | ? | 1% | ? | 0% | i | i
COc1ccc(Oc2ccc(/C=C/C(=O)c3ccc(O)cc3)cc2[N+](=O)[O-])cc1 | 7.3µM* | ? | 2.9µM* | 23µM* | ? | i
COc1ccc(C)c2sc(NC(=O)c3ccc(S(=O)(=O)N4CCOCC4)cc3)nc12 | · | · | · | · | i | i
Cc1ccc(C(=O)Nc2nc(-c3cc(Cl)sc3Cl)cs2)cc1 | 0% | -17% | 26µM* | -13% | i | i
CCOC(=O)CCCNC(=O)CN1C(=O)NC2(CCCCCC2)C1=O | -1% | 18% | 15% | 6% | i | i
Nc1ccc(C23CC4CC(CC(CO)(C4)C2)C3)cc1 | -22% | 4% | 3% | 1% | i | i
Cc1ccc2[nH]c(O)c(N=Nc3ccccc3C)c2c1 | -2% | 2% | 4% | 1% | i | i
Cc1ccc(C(C)C)c(OCCNC(=S)Nc2cccc3ccccc23)c1 | 5.6µM* | 7.9µM* | ? | 5.6µM* | i | ?
CCCc1cc(=O)oc2cc(OCc3cc(OC)c(OC)c(OC)c3)c(Cl)cc12 | -6% | 12% | ? | 2% | i | i
SMILES | SW480 rerep | HT1080 IDH1KD tx | MCF10A rerep | HT1080NT lethal | KB-V1 cytotox | KB-3-1 cytotox
Cc1cc(C)c(C(N)=O)c(SCC(=O)c2ccc(Cl)cc2)n1 | ? | -6% | ? | 0% | i | i
CCOc1ccc(OCc2cccc(C(=O)N3CCCC3)c2)cc1 | -2% | 9% | 5% | -6% | ? | i
CCCc1nc2ccc(C)cn2c1Cc1ccccc1OC | · | 18µM* | · | ? | ? | i
O=C(COc1nncc2ccccc12)Nc1ccc(F)c(F)c1 | 1% | -14% | -3% | 3% | i | i
COc1cccc(C2=CC(=O)C(C(C)(C)C)N2C(C)(C)C)c1 (stereo not drawn) | 4% | 4% | 18% | 5% | i | i
COc1cc2cc(/C=C/C(=O)c3ccco3)c(Cl)nc2cc1OC | 21µM* | -27% | 23µM* | ? | ? | ?
Cc1c(O)cc2c(c1O)C(=O)CC(c1ccccc1)O2 (stereo not drawn) | 7% | 23µM* | ? | ? | i | ?
CCOC(=O)N1CCN(Cc2cc(Cl)c3cccnc3c2O)CC1 | 4.6µM* | 3.3µM* | ? | 5.8µM* | i | ?
CC(Oc1ccc(Br)cc1)C(=O)Nc1ccncc1 (stereo not drawn) | 0% | -15% | 3% | ? | i | i
O=C(CSc1nnc2scc(-c3ccc(Cl)cc3)n12)NCc1ccco1 | 0% | 1% | ? | 5% | 23µM* | i
COC(=O)c1ccc(NC(=O)CCN2CCN(CCC(=O)Nc3ccc(C(=O)OC)cc3)CC2)cc1 | -1% | -3% | 7% | 2% | i | i
O=C1CC(=O)N(CCNc2ncc(C(F)(F)F)cc2Cl)C(=O)N1 | -5% | 0% | ? | 4% | i | i
CCOC(=O)C1=C(N)Oc2ccc3ccccc3c2C1c1ccc(O)c(OC)c1 (stereo not drawn) | 1% | ? | ? | 21µM* | i | i
CC(C)SC1=NC(C)(C)C=C(/C=C/c2c(Cl)cccc2Cl)N1 | ? | 21µM* | 18µM* | ? | i | 15µM*
Oc1ccc(Br)cc1-c1nc2cnccn2c1NC1CCCC1 | ? | -13% | ? | -13% | 23µM* | ?
COc1ccc(/C=N/Nc2ncc(Br)cn2)c(OC)c1 | -30% | 3% | -5% | 7% | i | i
C=C(Cl)COc1ccc2c(CCCC)cc(=O)oc2c1 | 13% | -3% | 24% | -4% | i | i
Cc1onc(-c2c(Cl)cccc2Cl)c1C(=O)N1CCc2ccccc2C1 | -94% | -17% | 10% | -16% | 21µM* | i
